# DUSP3 inh – VHR1 phosphatase inhibitors, primary screen, biochemical, absorbance, uHTS; inhibition, % at 13.3 µM; hit rate 0.52% among 290,000; Dual specificity protein phosphatase 3 (Homo sapiens), P51452; recombinant VHR phosphatase, pNPP absorbance; in the data active = inhibition above about 50%
# Target sequence (P51452 whole entry, looked up): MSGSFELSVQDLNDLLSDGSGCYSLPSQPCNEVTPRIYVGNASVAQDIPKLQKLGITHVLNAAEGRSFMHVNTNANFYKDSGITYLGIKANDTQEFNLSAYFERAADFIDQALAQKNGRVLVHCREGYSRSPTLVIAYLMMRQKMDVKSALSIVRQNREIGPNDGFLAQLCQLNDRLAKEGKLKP
# CCHF vOTU inh – CCHFV vOTU protease inhibitors, primary screen, biochemical, Pep-AMC substrate, fluorescence; Crimean-Congo hemorrhagic fever virus L polyprotein viral ovarian tumor (vOTU) protease …; inhibition, % at 11.5 µM; hit rate 0.55% among 370,000; AID 651958, 2012
# FBA Mtb inh – Mtb FBA enzyme inhibitors, primary screen, biochemical, fluorescence, strain H37Rv. Fructose-bisphosphate aldolase (Mycobacterium tuberculosis (strain ATCC 25618 / H37Rv)), …. purified M. tuberculosis FBA, fluorescence read-out. inhibition, % at 1 µM. hit rate 2.3% among 360,000. AID 588726, 2011; in the data active = inhibition above about 27%
# Target sequence (P9WQA3 whole entry, looked up): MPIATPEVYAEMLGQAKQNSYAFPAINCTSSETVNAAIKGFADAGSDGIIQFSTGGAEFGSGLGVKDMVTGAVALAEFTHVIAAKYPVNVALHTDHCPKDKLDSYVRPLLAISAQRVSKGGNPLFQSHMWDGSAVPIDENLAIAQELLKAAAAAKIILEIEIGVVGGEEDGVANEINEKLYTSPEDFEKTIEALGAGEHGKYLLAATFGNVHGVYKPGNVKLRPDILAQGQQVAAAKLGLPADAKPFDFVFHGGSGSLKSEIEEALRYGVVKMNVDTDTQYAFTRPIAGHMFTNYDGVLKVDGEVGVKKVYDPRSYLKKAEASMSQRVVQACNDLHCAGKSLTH
# RecA intein inh – Mtb RecA intein splicing inhibitors, primary screen, biochemical, fluorescence, HTS; Protein RecA (Mycobacterium tuberculosis (strain ATCC 25618 / H37Rv)), P9WHJ3; inhibition, % (concentration not given with the values); cell-free RecA intein splicing; hit rate 0.75% among 290,000; in the data active = inhibition above about 30%
# SARS 3CLpro inh – SARS-CoV 3CLpro protease inhibitors, primary screen, biochemical, quenched FRET; Replicase polyprotein 1ab (Severe acute respiratory syndrome coronavirus), P0C6X7; recombinant SARS-CoV 3CLpro, quenched FRET peptide cleavage; inhibition, % at 6 µM; hit rate 0.14% among 290,000; in the data active = inhibition above about 12%
# GDH-TPI counter-1 – GDH-TPI coupling enzyme inhibitors, primary screen, artefact control for M. tuberculosis FBA inhibitor project, biochemical, absorbance, full deck | GDH-TPI coupled enzyme counterscreen, NADH absorbance | hit rate 1.2% among 360,000 | inhibition, % at 4.8 µM
# Mtb FBA inh conf – M. tuberculosis aldolase blockers, biochemical, fluorescence, strain H37Rv, confirmation; purified M. tuberculosis FBA, fluorescence read-out; AID 651616, 2012; shares compounds with FBA Mtb inh; hit rate 78% among 5,600; inhibition, % at 1 µM; in the data active = inhibition above about 27%
# GDH-TPI counter-2 – GDH-TPI coupling enzyme inhibitors, artefact control for M. tuberculosis FBA inhibitor project, biochemical, fluorescence, high throughput; inhibition, % at 1 µM; shares compounds with FBA Mtb inh; hit rate 81% among 5,600; GDH-TPI coupled enzyme counterscreen; in the data active = inhibition above about 10%
# Hits are given with their value; n = inactive; x = not tested or not shown; + = active, no number. Sampled rows, rich in hits. Any-hit rate of the full collection: about 4.7%. Rule as the data show it, unless noted: active = inhibition above about 30%; inactive = the rest.
SMILES,DUSP3 inh,CCHF vOTU inh,FBA Mtb inh,RecA intein inh,SARS 3CLpro inh,GDH-TPI counter-1,Mtb FBA inh conf,GDH-TPI counter-2
CCC(=O)Nc1ccc2c(c1)C(=O)N(C)C2=O,n,n,27,n,n,n,n,n
O=C(O)c1ccc(NC(=O)C2(c3ccccc3)CCCC2)cc1,n,n,n,n,n,n,x,x
CC(C)(C)NC(=O)CSc1nc(-c2ccccc2)c(-c2ccccc2)[nH]1,n,n,n,n,n,n,x,x
N#C/C(=N\Nc1ccc(Cl)c(Cl)c1)C(=O)C1CC1,n,n,65.7,n,n,n,n,n
O=C(c1ccccc1)N1CCC(Oc2cccnc2)CC1,x,n,x,x,x,x,x,x
Cn1c(=O)c2cc(NC(=S)NCc3ccccc3F)ccc2n1C,x,n,57,x,x,n,n,12
CN(C)c1cccc2c(S(=O)(=O)NCC3CCN(C(=O)C(=O)c4cccs4)CC3)cccc12,x,n,x,x,x,x,x,x
COc1ccccc1/C=C\C(=O)NCC(=O)N/N=C(/C)c1cccc([N+](=O)[O-])c1,n,n,n,n,n,n,x,x
CCOC(=O)N1CCC(NC(=O)CCc2c(C)nc3c(c(C)nn3-c3ccccc3)c2C)CC1,x,n,n,x,x,n,x,x
COc1ccc(-c2nc3nc(C)cc(C)n3n2)cc1,n,n,57,x,n,n,49,38
CCN(CC)C(=O)C1=C(C)N(CCC2=CCCCC2)C(=O)C(CC(=O)NC(c2ccccc2)c2ccccc2)C1 (configuration not stated),x,n,n,x,x,n,x,x
COC(=O)C1C2c3ccccc3OC1(C)N=c1s/c(=C/c3cnn(C)c3)c(=O)n12 (configuration not stated),n,n,n,n,n,n,x,x
Cc1ccc2nc(-c3cccc(SC4CCCCC4)c3)c(NCc3ccccc3)n2c1,x,n,n,x,x,n,x,x
CCOC(CCNC(=O)c1cc(-c2cccs2)nc2ccccc12)OCC,n,n,95.0,n,n,n,+,+
Cc1ccc(C(=O)CCc2ccc(N)cc2)cc1,n,n,n,n,n,n,x,x
Cc1csc2ncc(C(=O)Nc3ccon3)c(=O)n12,n,n,55,n,n,n,124,105
NC(=O)c1ccccc1NS(=O)(=O)Cc1ccccc1,n,n,61.6,n,n,n,83.9,66.3
CCc1cc(=O)n2c([nH]c3ccccc32)c1C#N,n,n,66.3,n,n,n,59.6,50.3
CCOc1ccc(-c2nc(C#N)c(NCc3ccco3)o2)cc1,n,n,53,n,n,n,58,50
COc1ccc([C@H]2CC(=O)C=C(c3cc(C=O)ccc3OC)C2)cc1,x,n,n,x,x,n,x,x
Cc1ccc(N2CCN(C(=O)N3CCOCC3)CC2)c(C)c1,n,n,n,n,n,n,x,x
CN1CCN(Cc2cn3cccnc3n2)CC1,n,n,n,n,n,n,x,x
N=c1c(S(=O)(=O)c2ccc(Cl)cc2)cc2c(=O)n3ccccc3nc2n1Cc1ccco1,n,n,56.2,n,n,n,141.8,106.9
Cc1cccn2c(=O)c3cc(C(=O)NCCCN4CCCC4=O)n(C)c3nc12,n,n,108,n,n,n,n,n
CCOC(=O)N1CCN(C(=O)C[C@@H]2C[C@@]3(C(=O)OCC)CCC=C3N(Cc3ccc4c(c3)OCO4)C2=O)CC1,x,n,x,x,x,x,x,x
SMILES,DUSP3 inh,CCHF vOTU inh,FBA Mtb inh,RecA intein inh,SARS 3CLpro inh,GDH-TPI counter-1,Mtb FBA inh conf,GDH-TPI counter-2
CCOC(=O)c1nc2c(ccc3ccccc32)cc1C,n,n,30.8,n,n,n,+,168.1
Cc1cc(OCC(=O)NCCCN2CCCC2=O)c2c(C)c(C)c(=O)oc2c1,n,n,80.0,n,n,n,+,+
O=C(Cc1c[nH]c2ccccc12)Nc1ccc(Nc2cccnc2)cc1,x,n,x,x,x,x,x,x
COC1OC(CO)C(O)C(O)C1O (configuration not stated),n,n,33,n,n,n,55,45
C=CCNC(=O)c1cc(-c2ccncc2)nc2c(C)cc(C)cc12,n,n,60.0,n,n,n,151.7,129.8
COC(=O)c1nc2nc(C)cc(C(F)(F)F)n2n1,n,n,n,n,n,n,x,x
CCOC(COC(=O)c1ccccc1C(=O)O)c1ccccc1 (configuration not stated),x,n,n,x,x,n,x,x
C=CCN(Cc1cccc(OC)c1OC)C(=O)Oc1ccccc1,x,n,n,x,x,n,x,x
CCOC(=O)c1cc2c(=O)n3cccc(C)c3nc2n(Cc2ccco2)c1=NC(=O)c1cccnc1,n,n,106,x,n,n,31,35
O=c1c(-c2ccc(Br)cc2)coc2c(CN3CCOCC3)c(O)ccc12,n,n,n,n,n,n,x,x
NC(N)=N/N=C/c1ccc(N(c2ccccc2)c2ccccc2)cc1,x,n,104,n,n,n,71,49
C=CCOc1ccc(-c2n[nH]c(=S)o2)cc1,n,n,35.1,n,n,n,87.1,76.2
Cc1ccc(-c2cc(-c3ccc(C)cc3)[n+](-c3ccc(C(=O)O)cc3)c(-c3ccc(C)cc3)c2)cc1,x,n,n,n,x,n,x,x
Nc1nc2n(n1)C(c1cccs1)CC(c1ccccc1)N2 (configuration not stated),n,n,69.0,n,n,n,100.5,80.8
CC(=O)c1cccc(CN2CCC(C(=O)Nc3ccc(-c4cccc(C)c4)cc3)CC2)c1,n,n,n,n,n,n,x,x
